# S1P2 agonist – S1P2 (human) receptor agonism; activation, % at 4.5 µM; O95136; S1P2-expressing cell line, agonist reporter read-out; actives 0.46% (n = 97,000); in the data active means activation above about 16%
# Target sequence (O95136 whole entry, looked up): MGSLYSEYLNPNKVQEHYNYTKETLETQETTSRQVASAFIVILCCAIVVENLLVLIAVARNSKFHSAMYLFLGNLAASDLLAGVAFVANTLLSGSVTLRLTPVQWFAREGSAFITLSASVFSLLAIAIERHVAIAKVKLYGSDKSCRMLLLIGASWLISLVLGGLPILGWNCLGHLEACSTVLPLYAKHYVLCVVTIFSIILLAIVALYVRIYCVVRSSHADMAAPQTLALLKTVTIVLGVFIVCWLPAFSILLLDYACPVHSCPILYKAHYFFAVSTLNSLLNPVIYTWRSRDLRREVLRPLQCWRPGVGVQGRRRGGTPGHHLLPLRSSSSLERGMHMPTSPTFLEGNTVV
# GALR2 antag – GALR2 (human) receptor antagonism | O43603 | GALR2-expressing cells, antagonist mode | inhibition, % at 4 µM | actives 0.39% (n = 140,000) | AID 828; in the data active means inhibition above about 27%;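 further: cells stimulated with galanin 1-16 at roughly its EC80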
# S1P2 blocker – blocks the human S1P2 receptor | cell-based S1P2 antagonist assay, inhibition at 5 uM | inhibition, % at 5 µM | O95136 | AID 736 | actives 0.21% (n = 97,000); in the data active means inhibition above about 45%;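 further: CRE beta-lactamase reporter cells expressing human S1P2 stimulated with S1P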
# GALR2 agonist – agonists of human galanin receptor 2 (GALR2). GALR2-expressing cells, agonist activation read-out. O43603. activation, % (concentration not given with the values). actives 0.48% (n = 140,000); in the data active means activation above about 5%, passing the limit was not always enough
# GALR2 ag confirm – confirmation of human galanin receptor 2 (GALR2) agonists; shares compounds with GALR2 agonist; activation, % at 5.6 µM; actives 10% (n = 460); GALR2-expressing cells, agonist activation; in the data active means activation above about 8.4%
# BLA activ ctr – beta-lactamase activation, GALR2 counterscreen; shares compounds with GALR2 agonist; CHO NFAT-bla reporter, beta-lactamase FRET activation; activation, % at 5.6 µM; actives 10% (n = 460);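 active means activation above the screen-wide mean activation plus 3 SD, cut at about 8% in these data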
# Numbers stand for hits; i = inactive; nt = no result shown; ! = repeats disagree. This is a sample that favours compounds with a hit; in the whole collection about 1.1% have one here.
SMILES,S1P2 agonist,GALR2 antag,S1P2 blocker,GALR2 agonist,GALR2 ag confirm,BLA activ ctr
Cc1ccc(-n2c(=O)[nH]c3cc(C(=O)NC4CCN(Cc5ccccc5)CC4)ccc3c2=O)cc1,i,i,i,i,nt,nt
O=C(CSc1ccc2nnc(-c3cccc(F)c3)n2n1)N1CCCc2ccccc21,nt,i,nt,9.1,9.7,i
COc1ccc2ccccc2c1/C=N/NC(=O)c1sc(N)c(C#N)c1C,nt,i,nt,11.6,i,i
CC(=O)n1cc(Nc2ccccc2C(=O)O)c2ccccc21,i,i,i,i,nt,nt
CC1(C)C=C(c2ccc(C=O)s2)CC(C)(C)N1C=O,nt,i,nt,14,i,i
COc1ccc(C(=O)NCc2nnc(SCC(=O)Nc3nc4ccccc4s3)o2)cc1OC,nt,i,nt,i,nt,nt
Cc1ccc(COCC(CC(C)C)N2CCN(C(=O)c3cccc(C(F)(F)F)c3)CCC2=O)cc1 (stereo unspecified),nt,i,nt,8.9,i,i
Cc1ccc(Cc2cnc(NC(=O)c3ccco3)s2)cc1,i,i,i,i,nt,nt
Cc1ccc(C(=O)NC(=S)Nc2ccc(NC(=O)c3cccc(Cl)c3)cc2)cc1,nt,i,nt,10,i,i
NS(=O)(=O)c1ccc(NC(=O)C(Sc2ccccc2)c2ccccc2)cc1 (stereo unspecified),nt,i,nt,i,nt,nt
COC(=O)c1cnn(-c2cc(Oc3ccccc3)ncn2)c1N,i,i,i,i,nt,nt
O=C(O)c1cccc(N2C(=O)c3cccc(Oc4ccc(Cl)cc4)c3C2=O)c1,nt,i,nt,i,nt,nt
CCCCn1nc(NC(=O)c2cccs2)c2cc3ccccc3nc21,i,i,i,i,i,i
CCN(CC)C(c1ccc(C)cc1)c1nnnn1C1CCCCC1 (stereo unspecified),i,i,i,i,nt,nt
O=C(CN1CCN(C/C=C/c2ccccc2)CC1)Nc1cc([N+](=O)[O-])ccc1Cl,nt,i,nt,i,nt,nt
CCN(CC)c1nc(C#N)cc(-c2ccc(OC)cc2)n1,19,i,i,i,nt,nt
CC(C)NC(=O)c1ccc2c(c1)S(=O)(=O)c1ccccc1C2=O,18.2,i,i,i,nt,nt
COc1cccc(-c2cn3nc(C)c(C)nc3n2)c1,i,i,i,i,nt,nt
COc1ccc(C(=O)n2c(SC)nc3cc4c(cc32)OCCO4)cc1,i,i,i,i,nt,nt
CC1=C(C(=O)Nc2ccc(Cl)cc2)C2(CCCCC2)C(C(N)=O)C(=S)N1 (stereo unspecified),nt,i,nt,i,nt,nt
COc1ccc(Nc2nc(N)nc(CSc3nnc(C)s3)n2)cc1,i,i,i,i,nt,nt
Cc1ccc(NC2=C(Cl)C(=O)OC2OC(=O)c2ccco2)cc1 (stereo unspecified),i,i,i,35.3,i,i
CCOc1ccccc1N1CCN(c2nc(N)c(C#N)c(CC#N)c2C#N)CC1,i,i,i,i,nt,nt
Cc1cc(NC(=O)C2CCCCC2)ccc1NC(=O)c1ccccc1Cl,nt,i,nt,i,nt,nt
O=C(Cn1ncc(Cl)c(Cl)c1=O)c1ccc(Cl)cc1,i,i,i,i,nt,nt
SMILES,S1P2 agonist,GALR2 antag,S1P2 blocker,GALR2 agonist,GALR2 ag confirm,BLA activ ctr
CCOC(=O)c1c(CSC(=N)N)n(-c2ccc(Br)cc2)c2cc(Br)c(OC(C)=O)cc12,nt,i,nt,34,i,i
Cc1cc(C(=O)CN2C(=O)c3ccccc3C2=O)c(C)n1Cc1cccs1,26.9,i,i,i,nt,nt
COc1ccc(Br)cc1/C(C)=N/NC1=NCCN1,i,i,i,i,nt,nt
Cc1ccc(-n2c(COc3c(C)cccc3C)nnc2SCC(=O)Nc2nccs2)cc1,i,i,i,64.5,i,i
CCC(C)(C)NC(=O)C(c1cccn1C)N(Cc1ccc(OC)cc1)C(=O)Cn1nnc2ccccc21 (stereo unspecified),i,i,i,i,i,i
O=C(COC(=O)COc1ccc(Br)cc1)Nc1cccnc1Cl,nt,i,nt,34,i,i
CCOCCCn1c(=N)c(C(=O)NCc2ccc3c(c2)OCO3)cc2c(=O)n3ccccc3nc21,i,i,i,i,nt,nt
O=C(CN1C(=O)NC2(CCc3ccccc32)C1=O)Nc1ccc(N2CCOCC2)cc1 (stereo unspecified),i,i,i,i,nt,nt
Cc1ccc(S(=O)(=O)N/N=C/c2cc(Br)c(C)o2)cc1,27,i,i,i,nt,nt
COc1ccc(-c2cnnn2-c2ccc(NC(=O)c3ccc(S(=O)(=O)N4CCCCC4)cc3)cc2)cc1OC,nt,i,nt,i,nt,nt
CCCCCCn1c(SCC(=O)c2c(N)n(C)c(=O)n(C)c2=O)nc2ccccc21,i,i,i,i,nt,nt
O=c1[nH]ncn2cccc12,i,i,i,25,i,i
Cc1ccccc1NC(=O)c1sc(NC(=O)COc2ccccc2)c(C#N)c1C,nt,i,nt,i,nt,nt
Cc1cc(-c2cc(-c3ccc(Cl)cc3)nc(N)c2C#N)co1,19,i,i,9.9,nt,nt
CCOc1cccc(-c2nn(-c3ccccc3)cc2/C=C(/C#N)C(=O)NCCCn2ccnc2)c1,nt,i,nt,45.6,35.3,81.6

# Screening results (PubChem)
